# Measured values taken from PubChem BioAssay (Tox21).
# Some structures have more than one record in an assay (separate samples or runs), and their calls can disagree. The source made the active and inactive calls. Calls follow the shape of the dose curve; as a rule, active = well fitted cell-killing curve with a large enough effect in the repeat runs; inconclusive = weak or mixed curves, or effect the other way; inactive = flat fitted curve, though single readings scatter.
# Assay: qHTS assay to identify small molecule HDAC inhibitors - cell viability counter screen (AID 1259365); also: nearly all actives have a fitted effect of over 50% in size
# Details: HCT-116 viability, CellTiter-Glo ATP luminescence, 2 h; series mostly up to 92.4 µM; activity change, negative = cytotoxicity: at the top concentration
# Source text: U.S. Tox21 Program National Center for Advancing Translational Sciences [NCATS] NIH Chemical Genomics Center [NCGC] U.S. Environmental Protection Agency [EPA] National Institutes of Environmental Health Sciences [NIEHS] National Toxicology Program [NTP] U.S. Food and Drug Administration [FDA] Tox21 Assay Overview: Histone deacetylases (HDACs) are a group of epigenetic enzymes that regulate gene expression by histone deacetylation. HDACs are capable of introducing epigenetic modifications and such aberrations contribute to the onset and progression of several human diseases, thus making HDACs a popular therapeutic target. For identifying endogenous class I/II HDAC inhibitors a homogenous, luminogenic HDAC I/II cell based assay was used to measure the relative activity of class I and II HDACs from cells. Wild type HCT-116 cells were used to screen Tox21 compound libraries for identifying class I/II HDAC inhibitors.
# Tox21 Assay Protocol Summary: HCT-116 cells were dispensed at 1,500 per well in 5uL of culture medium into white solid bottom 1536-well plates (Greiner Bio-One, Monroe, NC) using a Multidrop Combi (Thermo Scientific, Waltham, MA) dispenser. The assay plates were incubated at 37 C and 5% CO2 for an overnight, and then 23nL of compounds dissolved in DMSO and positive control were transferred using a Pintool station (Wako, San Diego, CA). The assay plates were incubated at 37C and 5% CO2 for 2hr. After compound treatment, 4uL of CellTiter-Glo reagent (Promega Corporation, Madison, WI) was added to each well of the assay plates using Flying Reagent Dispenser (FRD, Aurora Discovery, San Diego, CA) and incubated the assay plates at room temperature for 30min. The luminescence signal was quantified using a ViewLux plate reader (Perkin Elmer, Shelton, CT).
# % is scaled to controls: 0 for no effect and ±100 for the full control effect; potency is read from the fitted curve at half-maximal effect.
SMILES,"activity change, negative = cytotoxicity",Potency
CCCCC#N,2.52% (inactive),
CCN(C(C)=O)c1cccc(-c2ccnc3c(C#N)cnn23)c1,-2.32% [at 42.5 µM] (inactive),
OCC1CO1 (stereo not given),,inactive
CC(C)(C)c1ccc(CCOc2ncnc3ccccc23)cc1,4.14% (inactive),
CCc1cnc(C2=NC(C)(C(C)C)C(=O)N2)c(C(=O)O)c1 (stereo not given),,inactive
CCCCCl,0.024% (inactive),
O=C(O)C(F)(F)C(F)(F)C(F)(F)C(F)(F)C(F)(F)C(F)(F)C(F)(F)C(F)(F)F,0.0284% (inactive),
CCCC[N+]1(C)[C@@H]2CC(OC(=O)[C@H](CO)c3ccccc3)C[C@H]1[C@@H]1O[C@@H]12 (stereo not given in full),3.48% [at 42.5 µM] (inactive),
N#CC(C#N)=C(C#N)C#N,4.16% (inactive),
O=C(O)CCCOc1ccc(Cl)cc1Cl,,inactive
Cc1ccc2c(C)cccc2c1,1.31% (inactive),
CCOc1cccc(C2(N3CCN(c4ccccc4)CC3)CCC(C)CC2)c1 (stereo not given),4.91% (inactive),
C=CCN1C[C@H](C)N([C@H](c2ccc(C(=O)N(CC)CC)cc2)c2cccc(OC)c2)C[C@H]1C,0.454% [at 42.5 µM] (inactive),
Cc1cnc(C2=NC(C)(C(C)C)C(=O)N2)c(C(=O)O)c1 (stereo not given),-5.31% (inactive),
CC(C)(C)CC(C)(C)c1ccc(O)cc1,,61.1 µM (active) and inactive
Nc1c(Br)cc(Br)c2c1C(=O)c1ccccc1C2=O,-8.35% [at 19 µM] (inactive),
CCCN(CCC)c1c([N+](=O)[O-])cc(C(C)C)cc1[N+](=O)[O-],,inactive
CCC(C)Cl (stereo not given),0.415% (inactive),
O=C(Cc1ccccc1)c1ccccc1,-3.19% (inactive),
O=C(N[C@H]1CN2CCC1CC2)c1ccc2c(c1)OCCO2,4.11% (inactive),

SMILES,"activity change, negative = cytotoxicity",Potency
CCCCCCCCCCCCCCCl,0.582% (inactive),
C[C@H]1O[C@H](OC2[C@@H](O)[C@@H](O)C(O)[C@H](O)[C@H]2O)[C@@H](N)C[C@@H]1N=C(N)C(=O)O (stereo not given in full),-0.245% (inactive),
O=C(NCNC(=O)NC1C(=O)NC(=O)N1CO)NC1C(=O)NC(=O)N1CO (stereo not given),3.65% (inactive),
CCCC1CCCCN1 (stereo not given),-2.51% [at 42.5 µM] (inactive),
CC(C)(c1ccccc1)c1cc(-n2nc3ccccc3n2)c(O)c(C(C)(C)c2ccccc2)c1,1.91% [at 42.5 µM] (inactive),
CCC1(C2=NCCN2)Cc2ccccc2O1 (stereo not given),-0.0068% [at 42.5 µM] (inactive),
COC1=CC(=O)O[C@@H](/C=C/c2ccc3c(c2)OCO3)C1,-0.584% (inactive),
COc1ccccc1N1CCNCC1,0.566% [at 42.5 µM] (inactive),
Nc1cc(Cl)cc(C(=O)O)c1Cl,,inactive
CC(O)CN1CCN(CC(=O)[O-])CCN(CC(=O)[O-])CCN(CC(=O)[O-])CC1.[Gd+3] (stereo not given),0.966% [at 42.5 µM] (inactive),
c1ccc2sc(SNC3CCCCC3)nc2c1,,inactive
O=C(O)COc1cc(Cl)c(Cl)cc1Cl,,inactive
Clc1ccc(Cl)c(Cl)c1,,inactive
CC(Oc1cccc(Cl)c1)C(=O)O (stereo not given),-0.33% (inactive),
Cc1cccc(C)c1NC1=NCCCS1,1.46% [at 42.5 µM] (inactive),
CC(C)(C#N)C(C)(C)C#N,-1.1% (inactive),
CNC(=O)Oc1cccc(N=CN(C)C)c1,-0.166% (inactive),
C=CCc1ccccc1O,5.18% (inactive),
O=C(NC(=O)c1cc(F)c(F)cc1Cl)Nc1cc(F)ccc1N1CCC(C(=O)O)CC1,-0.743% [at 42.5 µM] (inactive),
CCCCOC(=O)CCC(=O)OCCCC,1.05% (inactive),
